The source of these data is PubChem BioAssay (Tox21).

The target of experiment [1] is Estrogen receptor (Homo sapiens) (UniProt P03372). Nature of the experiment: qHTS assay to identify small molecule antagonists of the estrogen receptor alpha (ER-alpha) signaling pathway using the BG1 cell line in the presence of 0.1 nM 17-beta-estradiol (AID 1259244). Note: nearly all actives have a fitted effect of over 50% in size. Note: potency is the fitted concentration of half-maximal effect. The method, boiled down: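 Antagonist mode: compounds in DMSO are pinned onto VM7Luc4E2 reporter cells, 0.1 nM final 17beta-estradiol is added, and after 22 h at 37C luciferase luminescence is measured with ONE-Glo.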
Background: qHTS replaces the single test concentration by a dilution series.

The nature of experiment [2]: qHTS assay to identify small molecule HDAC inhibitors (AID 1259364). Note: potency is the fitted concentration of half-maximal effect.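 Note: wild-type HCT-116 cells with endogenous class I/II HDAC activity; nearly all actives have a fitted effect of over 45% in size.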 Summed up: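 Cells (HCT-116, wild type) are seeded at 1,500 per well, incubated overnight, treated with compound in DMSO for 2 hr, then developed with HDAC-Glo I/II reagent for 30 min at room temperature.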
Experiment [3] is described as follows: qHTS assay to identify small molecule HDAC inhibitors - cell viability counter screen (AID 1259365). Note: nearly all actives have a fitted effect of over 50% in size. Note: potency is the fitted concentration of half-maximal effect. Summed up:
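After overnight seeding at 1,500 cells per well, wild-type HCT-116 cultures took up compounds in DMSO for 2hr at 37 C. Viable cell content came from luminescence with CellTiter-Glo.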

Experiment [4] in a line: qHTS assay to identify small molecule antagonists of the sonic hedgehog signaling (Shh) pathway - cell viability counter screen (AID 1259367). Note: nearly all actives have a fitted effect of over 55% in size. Note: potency is the fitted concentration of half-maximal effect. The method, boiled down: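 Fluorescence read-out (CellTiter-Fluor, 1 hr at 37C) taken after 23 hr compound treatment of 3T3 Gli1-Luc cells stimulated with conditioned medium. Cells were seeded at 2,000 per well and pre-incubated 4 hr.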

Experiment [5] is described as follows: qHTS assay to identify small molecule agonists of the sonic hedgehog signaling (Shh) pathway (AID 1259368; calls by dose curve;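 note: NIH/3T3-derived 3T3Gli1-Luc cells carrying a stable Gli1-driven firefly luciferase reporter; series mostly up to about 92 µM; nearly all actives have a fitted effect of over 15% in size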). The method, boiled down:
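Cells of a mouse NIH/3T3 clone stably expressing luciferase under the Gli1 transcriptional response element are exposed to test chemicals for 24 hr at 37 C. Pathway activation is detected as a rise in luminescence.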

The nature of experiment [6]: qHTS assay to identify small molecule antagonists of the sonic hedgehog signaling (Shh) pathway (AID 1259369; calls by dose curve; note: nearly all actives have a fitted effect of over 45% in size; note: potency is the fitted concentration of half-maximal effect). Summed up: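 Cells are plated and held 4hr at 37 C, compounds (DMSO) are pinned in, conditioned medium is added to stimulate the pathway, and after 24hr luciferase reagent is added for 30min before luminescence is read.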
The target of experiment [7] is Estrogen receptor beta (Homo sapiens) (UniProt Q92731). Briefly: qHTS assay to identify small molecule agonists of the estrogen receptor beta (ER-beta) signaling pathway (AID 1259377; active = well fitted activation curve with a large enough effect in the signal ratio in the repeat runs, not every such curve was filed as active; the % refers to the signal ratio). The method, boiled down:
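Read-out: beta-lactamase FRET fluorescence. Cell line: ER-beta-UAS-bla HEK293T in 2% charcoal-stripped FBS. Exposure: 16 hr at 37C. Substrate step: 2 h at room temperature.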

Experiment [8] in a line: qHTS assay to identify small molecule agonists of the androgen receptor (AR) signaling pathway in the presence of an antagonist - cell viability counter screen (AID 1259379). Note: nearly all actives have a fitted effect of over 25% in size. Note: potency is the fitted concentration of half-maximal effect. Summed up: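 Cytotoxicity is assessed by CellTiter-Fluor in MDA-kb2 cells carrying an MMTV-driven luciferase reporter. Cells receive 3.0uM nilutamide plus compounds at 15 concentrations and incubate 16 hr at 37C without CO2 before fluorescence reading.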

Experiment [9] is described as follows: qHTS assay to identify small molecule agonists of the estrogen receptor beta (ER-beta) signaling pathway - cell viability counter screen (AID 1259380). Note: nearly all actives have a fitted effect of over 30% in size. Note: potency is the fitted concentration of half-maximal effect. The method, boiled down:
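Cytotoxicity is measured in parallel with the reporter screen: after 16 hr compound exposure at 37C and a 2 hr LiveBLAzer step, CellTiter-Glo is added to the same ER-beta-UAS-bla HEK293T wells and luminescence read after 30 min.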

Experiment [10] can be described thus: qHTS assay to identify small molecule antagonists of the estrogen receptor beta (ER-beta) signaling pathway - cell viability counter screen (AID 1259382). Note: nearly all actives have a fitted effect of over 55% in size. Note: potency is the fitted concentration of half-maximal effect. Summed up:
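Cytotoxicity counter screen multiplexed with the beta-lactamase antagonist assay: GripTite HEK293T ER-beta-bla cells were treated 16 hr with test chemicals in the presence of 1nM 17-beta-estradiol, and viability was measured by CellTiter-Glo.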

In experiment [11] the target is Estrogen receptor (Homo sapiens) (UniProt P03372). Briefly: qHTS assay to identify small molecule agonists of the estrogen receptor alpha (ER-alpha) signaling pathway in the presence of an antagonist (AID 1259383; calls by dose curve; note: top concentration of the series differs between compounds; nearly all actives have a fitted effect of over 15% in size). Summed up: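 Agonist-mode confirmation in the presence of the ER antagonist ICI-182,780 at 10.0nM final. Breast-derived VM7Luc4E2 reporter cells were exposed to compounds for 22hr, and ERE-driven luciferase was quantified by luminescence.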

Experiment [12] can be described thus: qHTS assay to identify small molecule agonists or antagonists of the thyroid stimulating hormone receptor (TSHR) signaling pathway - wild type cell line counter screen (AID 1259384; calls by dose curve). Summed up: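 Wild-type Hek293 cells, 800/well, 18 h at 37C, then compound with Ro20-1724 for 30 min RT. cAMP by HTRF (cAMP-d2/anti-cAMP cryptate), 1 h RT, fluorescence read. 15 concentrations, triplicates.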

A short description of experiment [13]: qHTS assay to identify small molecule phospholipidosis (PLD) inducers (AID 1259344; active = well fitted curve in the direction sought with a large enough effect; an effect the other way counts as inactive or inconclusive). The method, boiled down:
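Read-out is LipidTOX Red fluorescence (ex 595/em 615) imaged in HepG2 cells after 24 h compound exposure at 37 C, with Hoechst nuclear counterstain (ex 352/em 461) allowing per-cell normalisation.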

The nature of experiment [14]: qHTS assay to identify small molecule agonists of the sonic hedgehog signaling (Shh) pathway - cell viability counter screen (AID 1259366). Note: nearly all actives have a fitted effect of over 50% in size. Note: potency is the fitted concentration of half-maximal effect. The method, boiled down:
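Same-well cytotoxicity read. Gli1-Luc reporter 3T3 cells; compounds 24hr, 37C/5% CO2; CellTiter-Fluor fluorescence.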

Experiment [15] can be described thus: qHTS assay to identify small molecule agonists of the estrogen receptor alpha (ER-alpha) signaling pathway in the presence of an antagonist - cell viability counter screen (AID 1259386).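 Note: series mostly up to about 92 µM; cells exposed to compounds for 22 h at 37 °C before the viability read; nearly all actives have a fitted effect of over 30% in size.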 The method, boiled down:
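Cytotoxicity was measured in parallel with the ERE-luciferase agonist screen, in the same wells. The cells were VM7Luc4E2, which endogenously express ER-alpha, and treatment was with compounds plus 10.0nM ICI-182,780 for 22hr.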

For experiment [16], the target named is Progesterone receptor (Homo sapiens) (UniProt P06401). Briefly: qHTS assay to identify small molecule agonists of the progesterone receptor (PR) signaling pathway (AID 1346784; calls by dose curve; note: nearly all actives have a fitted effect of over 30% in size). Summed up: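 Compounds were tested for PR agonism in HEK 293T cells bearing a beta-lactamase gene under UAS control. Treatment lasted 16 hr at 37C; signal came from fluorescence of a FRET substrate.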

For experiment [17], the target named is Estrogen receptor beta (Homo sapiens) (UniProt Q92731). Briefly: qHTS assay to identify small molecule antagonists of the estrogen receptor beta (ER-beta) signaling pathway (AID 1259378; active = well fitted inhibition curve with a large enough effect in the signal ratio in the repeat runs, not every such curve was filed as active; the % refers to the signal ratio). The method, boiled down: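 ER-beta-UAS-bla HEK293T cells in 2% charcoal-stripped FBS medium treated with compound plus 1nM final 17-beta-estradiol for 16 hr at 37C. Beta-lactamase reporter read by FRET substrate fluorescence after 2 hours at room temperature.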

Experiment [18] concerns the target Thyrotropin receptor (Homo sapiens) (UniProt P16473). Nature of the experiment: qHTS assay to identify small molecule antagonists of the thyroid stimulating hormone receptor (TSHR) signaling pathway (AID 1259385; calls by dose curve; note: nearly all actives have a fitted effect of over 20% in size; note: potency is the fitted concentration of half-maximal effect). Summed up:
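TSHR-HEK293 cells (800/well) plated 18 h, then compounds with Ro20-1724 and TSH at 1.5 ng/mL final, 30 min at room temperature. cAMP quantified by HTRF (cAMP-d2/anti-cAMP-cryptate, 1 h); 15 concentrations in triplicate.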

Experiment [19] deals with Androgen receptor (Homo sapiens) (UniProt P10275). Nature of the experiment: qHTS assay to identify small molecule agonists of the androgen receptor (AR) signaling pathway in the presence of an antagonist (AID 1259381; calls by dose curve; note: nearly all actives have a fitted effect of over 15% in size). Summed up: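 Agonist-mode confirmation screen: human MDA-kb2 cells stably expressing luciferase under an MMTV promoter bearing AR and GR response elements, co-treated with 3.0uM nilutamide (final). Luminescence measured after 16hr compound incubation.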

The structures appear in SMILES notation. Values joined by “and” are separate entries in the source; they are usually repeats but may differ in a detail not shown here. Equal entries are not always repeated. Records with an inconclusive call do not appear. Active and inactive are the calls of the source. Unless noted, calls come from the whole dose curve; as a rule, active = well fitted curve in the direction sought with a large enough effect in the repeat runs; inconclusive = weak or mixed curves; inactive = no such curve, though single readings can be large; an effect the other way counts as inactive or inconclusive.

Thyrotropin receptor (Homo sapiens), sequence (P16473 whole entry, looked up): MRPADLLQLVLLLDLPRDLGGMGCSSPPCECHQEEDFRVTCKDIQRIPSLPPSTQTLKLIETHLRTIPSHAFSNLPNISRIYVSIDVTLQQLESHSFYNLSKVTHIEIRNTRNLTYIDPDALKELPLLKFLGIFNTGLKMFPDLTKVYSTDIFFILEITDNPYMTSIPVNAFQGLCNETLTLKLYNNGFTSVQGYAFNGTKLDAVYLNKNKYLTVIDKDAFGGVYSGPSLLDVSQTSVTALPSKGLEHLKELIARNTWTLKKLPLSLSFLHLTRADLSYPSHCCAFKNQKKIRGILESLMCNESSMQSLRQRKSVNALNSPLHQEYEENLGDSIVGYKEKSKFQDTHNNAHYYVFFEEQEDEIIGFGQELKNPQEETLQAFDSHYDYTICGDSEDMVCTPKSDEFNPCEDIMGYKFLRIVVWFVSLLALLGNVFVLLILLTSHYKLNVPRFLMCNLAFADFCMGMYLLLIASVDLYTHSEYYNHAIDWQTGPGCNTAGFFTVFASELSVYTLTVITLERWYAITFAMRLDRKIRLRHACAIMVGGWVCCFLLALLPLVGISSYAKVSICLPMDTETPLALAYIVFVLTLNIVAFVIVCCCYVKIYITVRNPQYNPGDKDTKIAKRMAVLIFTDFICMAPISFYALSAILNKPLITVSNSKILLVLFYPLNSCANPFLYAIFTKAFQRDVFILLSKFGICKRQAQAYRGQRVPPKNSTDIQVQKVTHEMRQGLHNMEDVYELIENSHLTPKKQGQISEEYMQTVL
Estrogen receptor beta (Homo sapiens), sequence (Q92731 whole entry, looked up): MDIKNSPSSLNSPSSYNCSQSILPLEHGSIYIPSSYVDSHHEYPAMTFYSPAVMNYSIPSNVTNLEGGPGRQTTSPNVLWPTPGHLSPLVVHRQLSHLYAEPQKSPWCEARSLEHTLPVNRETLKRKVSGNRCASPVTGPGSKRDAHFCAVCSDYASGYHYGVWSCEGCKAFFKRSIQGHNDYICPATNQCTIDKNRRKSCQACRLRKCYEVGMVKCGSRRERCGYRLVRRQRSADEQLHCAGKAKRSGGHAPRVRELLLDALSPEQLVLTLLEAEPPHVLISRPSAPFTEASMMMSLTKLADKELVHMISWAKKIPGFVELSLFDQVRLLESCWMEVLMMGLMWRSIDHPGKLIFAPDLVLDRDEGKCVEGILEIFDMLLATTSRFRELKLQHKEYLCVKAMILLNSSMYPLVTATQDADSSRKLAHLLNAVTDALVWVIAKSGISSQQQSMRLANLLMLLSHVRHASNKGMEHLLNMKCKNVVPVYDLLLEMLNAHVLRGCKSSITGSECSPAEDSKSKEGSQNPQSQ
Estrogen receptor (Homo sapiens), sequence (P03372 whole entry, looked up): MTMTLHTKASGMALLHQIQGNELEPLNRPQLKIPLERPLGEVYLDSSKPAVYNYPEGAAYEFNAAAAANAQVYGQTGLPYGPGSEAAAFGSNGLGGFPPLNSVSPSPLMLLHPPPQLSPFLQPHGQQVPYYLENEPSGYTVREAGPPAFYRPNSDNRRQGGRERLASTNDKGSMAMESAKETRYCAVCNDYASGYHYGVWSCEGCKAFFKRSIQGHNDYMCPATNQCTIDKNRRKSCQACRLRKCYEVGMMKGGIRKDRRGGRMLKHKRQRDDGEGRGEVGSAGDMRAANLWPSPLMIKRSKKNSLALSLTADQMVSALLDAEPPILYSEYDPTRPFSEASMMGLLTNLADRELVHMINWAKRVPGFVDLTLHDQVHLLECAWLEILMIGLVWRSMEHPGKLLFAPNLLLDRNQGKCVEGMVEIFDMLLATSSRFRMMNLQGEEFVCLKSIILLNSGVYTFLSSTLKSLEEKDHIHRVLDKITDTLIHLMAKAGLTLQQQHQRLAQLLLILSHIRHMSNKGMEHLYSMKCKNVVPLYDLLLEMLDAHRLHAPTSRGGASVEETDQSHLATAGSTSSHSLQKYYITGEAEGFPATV
Progesterone receptor (Homo sapiens), sequence (P06401 whole entry, looked up): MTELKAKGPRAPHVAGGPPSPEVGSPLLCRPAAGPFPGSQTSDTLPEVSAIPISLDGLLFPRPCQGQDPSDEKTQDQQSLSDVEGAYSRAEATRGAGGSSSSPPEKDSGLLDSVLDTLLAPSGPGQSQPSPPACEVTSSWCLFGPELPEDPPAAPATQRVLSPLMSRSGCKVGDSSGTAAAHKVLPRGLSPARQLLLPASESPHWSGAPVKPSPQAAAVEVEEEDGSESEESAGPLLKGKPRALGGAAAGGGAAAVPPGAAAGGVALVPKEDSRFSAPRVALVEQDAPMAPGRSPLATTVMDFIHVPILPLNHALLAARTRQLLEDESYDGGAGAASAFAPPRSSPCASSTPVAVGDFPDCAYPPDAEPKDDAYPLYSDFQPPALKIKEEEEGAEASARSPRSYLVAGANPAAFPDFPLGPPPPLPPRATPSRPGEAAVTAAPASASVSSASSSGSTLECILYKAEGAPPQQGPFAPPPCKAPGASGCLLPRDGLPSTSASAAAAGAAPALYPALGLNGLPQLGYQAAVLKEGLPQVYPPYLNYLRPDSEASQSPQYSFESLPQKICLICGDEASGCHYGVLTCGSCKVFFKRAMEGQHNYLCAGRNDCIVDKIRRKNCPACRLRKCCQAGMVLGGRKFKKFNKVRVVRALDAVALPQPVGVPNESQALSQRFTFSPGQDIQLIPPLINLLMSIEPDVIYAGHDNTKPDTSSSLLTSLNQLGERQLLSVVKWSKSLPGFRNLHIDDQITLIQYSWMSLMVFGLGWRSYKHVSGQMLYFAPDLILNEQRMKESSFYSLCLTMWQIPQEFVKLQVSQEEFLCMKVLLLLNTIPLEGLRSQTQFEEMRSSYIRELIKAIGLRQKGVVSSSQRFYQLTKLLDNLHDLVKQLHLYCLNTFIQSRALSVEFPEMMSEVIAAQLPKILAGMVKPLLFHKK
Androgen receptor (Homo sapiens), sequence (P10275 whole entry, looked up): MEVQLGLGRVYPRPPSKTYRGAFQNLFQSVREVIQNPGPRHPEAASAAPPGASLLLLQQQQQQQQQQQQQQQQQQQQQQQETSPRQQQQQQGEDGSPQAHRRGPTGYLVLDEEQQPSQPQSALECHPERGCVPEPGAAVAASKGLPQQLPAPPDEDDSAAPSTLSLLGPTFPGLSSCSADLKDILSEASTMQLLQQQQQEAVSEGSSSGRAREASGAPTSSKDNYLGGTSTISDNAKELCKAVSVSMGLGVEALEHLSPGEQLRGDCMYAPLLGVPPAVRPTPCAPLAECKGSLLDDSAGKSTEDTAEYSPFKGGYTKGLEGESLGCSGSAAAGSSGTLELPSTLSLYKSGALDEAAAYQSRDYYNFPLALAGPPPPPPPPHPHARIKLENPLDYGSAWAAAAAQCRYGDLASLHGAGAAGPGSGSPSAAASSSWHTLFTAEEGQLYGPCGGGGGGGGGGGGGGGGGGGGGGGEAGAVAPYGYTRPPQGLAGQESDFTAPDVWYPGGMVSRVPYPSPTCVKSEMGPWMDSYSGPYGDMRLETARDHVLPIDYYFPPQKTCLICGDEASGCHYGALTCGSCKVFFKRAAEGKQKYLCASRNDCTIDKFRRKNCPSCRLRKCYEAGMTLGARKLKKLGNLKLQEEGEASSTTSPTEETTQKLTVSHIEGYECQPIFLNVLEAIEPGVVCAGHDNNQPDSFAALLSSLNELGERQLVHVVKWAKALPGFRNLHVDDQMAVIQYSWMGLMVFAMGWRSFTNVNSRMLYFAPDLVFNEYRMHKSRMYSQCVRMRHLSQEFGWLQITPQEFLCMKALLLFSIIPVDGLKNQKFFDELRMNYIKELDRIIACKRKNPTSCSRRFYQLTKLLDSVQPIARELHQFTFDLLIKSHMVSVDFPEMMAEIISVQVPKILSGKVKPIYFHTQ

On to `O=[N+]([O-])c1ccccc1Nc1ccccc1`, for which the Potency result in [1], in experiment [2], in experiment [3], in experiment [4], in experiment [5] and in experiment [6] was “inactive” each time. Also, the Potency entry in experiment [7], in experiment [8], in experiment [9], in experiment [10] and in experiment [11] was “inactive” throughout. Moreover, the result in experiment [12] was inactive.

Turning to `COc1c(C)c2c(c(O)c1C/C=C(\C)CCC(=O)O)C(=O)OC2`, the Potency result in experiment [1], in [13], in experiment [3], in experiment [14], in experiment [4] and in experiment [5] was “inactive” each time. In addition, the Potency entry in experiment [6], in [7], in experiment [8], in [11], in [15] and in [16] was “inactive” each time. Moreover, the Potency in [9] is 133 nM (active).

Take `C[C@]12CCC(=O)C=C1CC[C@@H]1[C@@H]2[C@@H](O)C[C@@]2(C)[C@H]1CC[C@]2(O)C(=O)COC(=O)CCC(=O)O`: the Potency result in experiment [1], in [2], in experiment [3], in [4], in [5] and in experiment [6] was “inactive” in each case. The Potency entry in [7], in experiment [8], in [9], in [10], in experiment [11] and in [15] was “inactive” in each case. Moreover, in experiment [12], the compound was classed as inactive.

For `CCCCCCCCCCCCCCCS(=O)(=O)Oc1ccccc1`, the Potency entry in [1], in experiment [2], in experiment [3], in experiment [14], in [4] and in [6] was “inactive” throughout. Moreover, the Potency entry in experiment [7], in experiment [17], in experiment [9], in [10], in experiment [11] and in experiment [18] was “inactive” each time. Moreover, in experiment [15], the Potency entry was “inactive”. In addition, the result in experiment [12] was inactive.

As to `CCOC(=O)O[C@H](C)OC(=O)c1ccc2c(c1)cc(C(=O)NC1CCN(C(C)C)CC1)n2Cc1cc(-c2ccc(Cl)s2)on1`, the Potency in experiment [1] is 64.1 µM (active); in experiment [3] it was 50.9 µM (active); in experiment [14] it was 12.8 µM (active); in experiment [4], 20.3 µM (active); in [6], 9.05 µM (active); in experiment [8] it was 45.4 µM (active). Also, the results for the Potency in experiment [9], in [10] and in experiment [18] were 20300 nM (active), 22.7 µM (active) and 64.1 µM (active), respectively. In addition, the Potency entry in [2] and in [11] was “inactive” in each case.

`CCCCCCCCOC(=O)c1ccc(O)cc1`: the Potency entry in experiment [1], in experiment [2], in experiment [3], in experiment [14], in experiment [4] and in experiment [5] was “inactive” each time. Moreover, the Potency result in [7], in experiment [8], in experiment [18] and in [15] was “inactive” each time. Moreover, the Potency in experiment [9] is 54.3 µM (active) and 48.6 µM (active); in experiment [10], 43.1 µM (active). The outcome in experiment [12] was inactive.

In the case of `Clc1ccc2cc3ccccc3cc2c1`, the Potency entry in experiment [1], in [3], in experiment [14], in experiment [5], in experiment [6] and in experiment [9] was “inactive” throughout. For the same compound, the Potency entry in [19], in experiment [10] and in experiment [15] was “inactive” each time. Further, the Potency in [2] is 54.4 µM (active).
